# Screens (PubChem)
# Compounds with a hit are over-represented: about 1% of the library has one in this group of screens.
# Sa ugtP lethal: compounds lethal to S. aureus RN4220 ugtP deletion mutant; 330,000 compounds, 0.54% hits; OD600 growth, 16 h; growth inhibition, % (no concentration beside the values); in the data active = growth inhibition above about 68%;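 note: plate controls were untreated wells for no effect and antibiotic for full effect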
# Sa RN4220 lethal: S. aureus RN4220 growth inhibition | OD600, 16 h | inhibition, % (concentration not given with the values) | 330,000 compounds, 0.33% hits; in the data active = inhibition above about 85%;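 note: plate controls were untreated cells for no effect and reference antibiotic for full effect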
# SSB-PriA inh: inhibitors of Klebsiella pneumoniae PriA binding to SSB C-terminal tail | AID 1272365 | AlphaScreen SSBct-PriA binding, biotinylated peptide | 430,000 compounds, 0.6% hits | inhibition, % at 33 µM; in the data active = inhibition mostly above about 37%, no sharp cut-off; inactive = mostly below about 20%;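 note: plate controls were negative control peptide for no effect and reference peptide for full effect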
# The depositor's hits bear a star; . = no result shown; ! = a repeat was not active.
SMILES,Sa ugtP lethal,Sa RN4220 lethal,SSB-PriA inh
Cc1cc(C(=O)N2CCN(CC(F)(F)F)CC2)no1,.,.,-10.0
O=c1c2sccc2nc(SCc2nc(-c3ccccc3Cl)no2)n1-c1ccc(F)cc1,.,.,1.0
CC1(C)OC(=O)C(=NNc2ccccc2[N+](=O)[O-])C(=O)O1,12.3,4.2,6.1
COc1cccc(C(=O)NC2C(=O)N3C(C(=O)O)=C(COC(C)=O)CSC23)c1 (stereo not drawn),.,.,-6.0
CCCN1CCCc2cc(CCNS(=O)(=O)CCc3ccc(OC)cc3)ccc21,.,.,60.0*
Cc1cncnc1N1CCN(S(=O)(=O)c2ccccc2F)CC1,.,.,-2.0
CCC(=O)/C=C1/Sc2ccccc2N1CC,-8.8,2.8,11.6
CCn1cc(C(=O)O)c(=O)c2ccc(C)nc21,66.5,0.2,-2.8
Cc1c(CCOC(=O)C23CC4(C)CC(C)(CC(C)(C4)C2)C3)sc[n+]1CC(=O)c1ccccc1,100.5*,98.1*,6.2
CCc1sc(N(C(=O)Cc2ccccc2)c2ccccc2F)nc1-c1ccc(C)cc1,84.8*,-10.9,-5.2
O=c1[nH]c(-c2ccccn2)nc(C(F)(F)F)c1Br,6.8,17.3,82.9*
COc1ccc(-c2cc(-c3cccs3)nc(SCc3c(C)noc3C)c2C#N)cc1OC,.,.,-10.0
COc1ccc2c(=O)c3c(=O)n(-c4ccc(C)cc4)c(C)nc3oc2c1,.,.,-6.0
O=c1c2nnn(Cc3cccc(Cl)c3)c2ncn1Cc1nc(-c2cccc(C(F)(F)F)c2)no1,.,.,-13.0
O=C(Nc1nc(-c2ccccn2)cs1)c1n[nH]c2c1CCCCC2,.,.,61.8*
COc1ccccc1-n1ncc2c(C(C)C)nnc(SCc3ccccn3)c21,.,.,3.0
CSc1ccc(CC(=O)Nc2nc3ccc4sc(C)nc4c3s2)cc1,.,.,10.0
COc1ccccc1-c1csc(N)n1,.,.,6.0
COc1cccc(N2CCN(C(=O)c3ccc(CS(=O)Cc4ccccc4Cl)o3)CC2)c1 (stereo not drawn),4.0,-2.6,8.4
O=C(NCCOc1ccccc1)NCC1CCN(C(=O)Nc2ccc(F)cc2)CC1,.,.,-8.0
Cc1cc(CCNC(=O)c2ccncc2)on1,.,.,-16.0
COC(=O)C1CN(C#N)N(c2ccc(Cl)cc2)C12c1ccccc1-c1ccccc12 (stereo not drawn),96.4*,90.0*,24.1
Cc1ccc(-c2csc(NCCn3c(-c4ccncc4)nc4cc(C(F)(F)F)ccc43)n2)cc1,64.1,93.7*,-1.4
COc1ccc(C)c2sc(N(CCCn3ccnc3)C(=O)Cc3ccccc3)nc12,.,.,33.0*
O=[N+]([O-])c1ccc(N2CCN(CCO)CC2)c2ncccc12,7.9,6.2,3.1
SMILES,Sa ugtP lethal,Sa RN4220 lethal,SSB-PriA inh
O=C(Nc1ccc2c(c1)Cc1ccccc1-2)C1CSc2nccc(=O)n2C1 (stereo not drawn),.,.,-11.0
CCN1CCN(C(=O)NC(C(=O)NC2C(=O)N3C(C(=O)O)=C(CSc4nnnn4C)CSC23)c2ccc(O)cc2)C(=O)C1=O (stereo not drawn),100.3*,100.9*,.
CCCCS(=O)(=O)N1CCN(c2ccc(-n3cccc3)nn2)CC1,.,.,-15.0
CN1CCN(S(=O)(=O)c2ccc(NC(=S)NC(=O)c3ccccc3)cc2)CC1,46.4,-1.9,-3.8
Cc1cc(C(=O)N2CCC(C)CC2)on1,3.2,0.7,-3.6
COC(=O)c1ccc(C(=O)OC)c(NC(=O)N2c3ccccc3Sc3ccccc32)c1,2.1,5.6,-9.9
CCc1cccc2sc(N(CCCN3CCOCC3)C(=O)c3ccc4c(c3)OCCO4)nc12,.,.,28.0*
O=C(NCC1CCN(C(=O)c2cc3ccccc3o2)CC1)c1ccc(OC(F)(F)F)cc1,.,.,-4.0
O=S(=O)(Cc1ccco1)C1CCN(S(=O)(=O)C2CC2)C1 (stereo not drawn),.,.,-8.0
O=[N+]([O-])c1cc([N+](=O)[O-])c2cccnc2c1Cl,.,.,81.0*
O=S(=O)(N=C(Sc1ccccc1)c1ccccc1)c1ccc(Cl)cc1,19.3,-0.6,3.1
COc1nn(C)cc1C(=O)NCCn1cnc2ccsc2c1=O,.,.,2.0
CCCCOc1ccc(C)cc1CN(CCO)CCO,3.7,6.3,15.3
CCOc1ccc(S(=O)(=O)NCCc2ccc(N3CCCC3)cc2)cc1F,.,.,18.0
O=C(NCc1cccs1)C(=O)NCC(c1ccco1)N1CCc2ccccc2C1 (stereo not drawn),.,.,-13.0
COC(=O)c1ccc(-n2c(C)ccc2-c2ccccc2)cc1,97.1*,-0.5,-3.6
Cc1cccc(N=Cc2cc3c(cc2[N+](=O)[O-])OCO3)c1,7.2,5.3,45.0*
CC(=O)c1c(C)[nH]c(C(=O)NC2CCSc3c(F)cccc32)c1C (stereo not drawn),.,.,88.2*
N#CSCc1ccc(O)c2ncccc12,.,.,111.0*
O=C(Nc1ccc(F)cc1)NC1(C(=O)NCc2ccco2)CCCCC1,-8.0,-5.6,-3.0
CC(C)OC(=O)CSc1nc2c(c(C3CC=CCC3)c1C#N)CCC2 (stereo not drawn),34.6,-2.3,-44.1
CCc1ccc(S(=O)(=O)N2CCC(n3c(=O)[nH]c4ccc(F)cc4c3=O)CC2)s1,.,.,-8.0
O=c1cc(-c2ccccn2)[nH]c(-c2ccccn2)c1,.,.,96.0*
O=C(/C=C/c1ccc2c(c1)OCO2)c1c(O)n(CCC2=CCCCC2)c(=O)[nH]c1=O,100.0*,100.4*,-25.5
CSCCC(=O)Nc1nc(-c2ccccn2)cs1,3.0,3.9,-9.2
SMILES,Sa ugtP lethal,Sa RN4220 lethal,SSB-PriA inh
Cc1cc(C)n2nc(C(=O)Nc3ccccc3-c3csc(-c4ccccc4F)n3)nc2n1,.,.,-5.0
CC(C)(Sc1ccc(CCN(CCCCC2CCCCC2)C(=O)NC2CCCCC2)cc1)C(=O)O,85.8*,65.5,5.3
CS(=O)(=O)N1CCC(C(=O)NCc2ccsc2)CC1,.,.,-5.0
Cc1cccc(NC(=S)N=Nc2c(O)[nH]c3ccccc23)c1,95.2*,99.4*,15.1
O=C(NCc1n[nH]c(=O)c2ccccc12)C1(c2ccc(Cl)cc2)CCCC1,.,.,12.0
CCOc1ccc(-c2cc(=O)n(CC(=O)Nc3ccc(S(N)(=O)=O)cc3)cn2)cc1,.,.,-11.0
N#Cc1cccc(C(=O)N2CCCC[C@H](c3ccc(F)cc3)C2)c1,.,.,-4.0
COc1ccccc1CNC(=O)c1csc(Nc2ccccc2)n1,.,.,12.0
C=CCn1c(Cc2csc(N)n2)nnc1SCC(=O)Nc1ccccc1C(F)(F)F,0.3,-0.7,74.1*
CN1CCN(C(=S)c2cn(CCOc3ccccc3F)c3ccccc23)CC1,4.9,9.7,39.3*
O=C(COC(=O)Cc1ccccc1)Nc1nnc(-c2ccccc2)o1,1.5,4.2,-2.8
Cc1cc(CNC(=O)c2snnc2C)c(C)o1,.,.,-7.0
Cc1ccccc1C=NNc1ccnc2cc(Cl)ccc12,99.1*,98.4*,3.2
CS(=O)(=O)N(c1ccc([N+](=O)[O-])cc1)S(C)(=O)=O,.,.,22.0
Oc1ccc(CNc2ccccc2C(F)(F)F)c2cccnc12,.,.,44.2
O=[N+]([O-])c1ccc(O)c(-c2cc(C(F)(F)F)nc(-c3ccccc3)n2)c1,98.8*,100.2*,-7.3
O=C(NCCCn1nc(-c2ccco2)ccc1=O)c1ccccc1,.,.,-7.0
COc1cn(CC(=O)NCc2ccc3c(c2)OCO3)c(CSc2ccc(Cl)cc2)cc1=O,.,.,1.0
NC(N)=NS(=O)(=O)c1ccc(NC(=S)Nc2ccc(F)cc2)cc1,8.6,2.0,-5.9
Cc1ccc2sc(N(CCCN(C)C)C(=O)c3ccc(S(=O)(=O)N(C)C4CCCCC4)cc3)nc2c1C,-17.2,-4.2,40.0*!
Cc1cc(F)ccc1S(=O)(=O)Nc1ccc2c(c1)N(C(=O)C(C)(C)C)CC2,.,.,0.0
